Bioassay records deposited in PubChem by The Scripps Research Institute Molecular Screening Center.
Shown are actives, neighbours in structure and some others; about 2.4% of the full set was active somewhere.
CHRM1 agonist: human M1 muscarinic receptor agonism | activation, % at 3 µM | AID 588814 | P11229 | 0.33% of 360,000 active | CHO-K1 hM1, Fluo-8 calcium fluorescence, agonist mode; 0% DMSO, 100% acetylcholine EC100;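 active = activation above the run's mean compound activation plus 3 SD, cut at about 16% in these data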;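 note: peak over basal fluorescence ratio within a 140 s kinetic read after compound addition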
Target sequence (P11229 whole entry, looked up): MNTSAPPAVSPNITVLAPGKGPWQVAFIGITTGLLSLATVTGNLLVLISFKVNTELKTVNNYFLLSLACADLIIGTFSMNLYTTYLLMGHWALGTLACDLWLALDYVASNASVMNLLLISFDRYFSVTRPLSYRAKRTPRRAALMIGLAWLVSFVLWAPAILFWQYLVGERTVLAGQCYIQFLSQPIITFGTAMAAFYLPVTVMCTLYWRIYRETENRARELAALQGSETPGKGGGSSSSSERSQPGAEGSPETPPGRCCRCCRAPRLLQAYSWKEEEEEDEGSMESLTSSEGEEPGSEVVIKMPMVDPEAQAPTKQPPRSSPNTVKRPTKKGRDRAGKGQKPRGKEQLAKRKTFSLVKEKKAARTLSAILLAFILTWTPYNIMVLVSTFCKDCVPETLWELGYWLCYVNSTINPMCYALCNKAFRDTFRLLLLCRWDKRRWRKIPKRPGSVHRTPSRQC
CHRM1 antagonist: human CHRM1 antagonism; 1.3% of 360,000 active; inhibition, % at 3 µM; P11229; CHO-K1 hM1, Fluo-8 calcium fluorescence, ACh EC80 antagonist;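 active = percent inhibition above its own plate's cutoff, namely the mean of that plate's compound wells plus 3 SD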;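 note: peak over basal fluorescence ratio during 140 s after agonist addition; 0% = ACh EC80 plus DMSO and 100% = DMSO alone without agonist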
M1 ag parental: nonselective activator or artifact in parental CHO-K1 cells | 0.48% of 360,000 active | activation, % at 3 µM | Fluo-8 calcium fluorescence; scaled to maximal ATP response, vehicle zero; in the data active = activation above about 15%;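 note: untransfected CHO-K1 host cells lacking M1 receptor as counterscreen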
CHO-K1 Ca PAM: counter-screen for M1 PAMs: effect in parental CHO-K1 cells | ATP EC20, Fluo-8 calcium fluorescence; 0% at ATP EC20, 100% at ATP max | activation, % at 3 µM | 0.02% of 360,000 active;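 active = activation above the run cutoff, the mean activation of all test compounds plus 3 SD, cut at about 40% in these data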;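 note: peak over basal fluorescence ratio in a 140 s read after ATP addition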
CHO-K1 Ca antag: counter-screen for M1 antagonists: effect in parental CHO-K1 cells | ATP-induced calcium, Fluo-8 fluorescence | inhibition, % at 3 µM | 0.6% of 360,000 active | AID 602250;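 active = inhibition above a per-plate cutoff, the plate's mean sample inhibition plus 3 SD, cut at about 24% in these data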;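 note: 0% = DMSO plus EC80 ATP and 100% = DMSO alone without ATP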
M1 PAM: positive allosteric modulators of human M1 muscarinic receptor; 0.088% of 360,000 active; CHO-K1 hM1, Fluo-8 calcium fluorescence, ACh EC20; 0% = ACh EC20, 100% = maximal ACh; P11229; activation, % at 3 µM; AID 588819; in the data active = activation above about 19%, passing the limit was not always enough
* hit, by the source's call.

SMILES	CHRM1 agonist	CHRM1 antagonist	M1 ag parental	CHO-K1 Ca PAM	CHO-K1 Ca antag	M1 PAM
CCOc1ccc(-c2c[n+]3c(n2-c2ccccc2)CCCCC3)cc1	-10	12	0	5	3	-13
CN1C(=O)N(C)C2(c3ccccc3)NC(=O)NC12c1ccccc1 (stereo not given)	8	-14	0	-8	29*	11
CC(=O)N1c2ccc(S(=O)(=O)N3CCC(C(=O)Nc4cccc(C(F)(F)F)c4)CC3)cc2CC1C (stereo not given)	1	14	9	-10	32*	-2
CN(C(=O)c1cccc(NC(=O)Cc2ccc(NC(=O)C3CCCN(C(=O)C4CCC4)C3)cc2)c1)C1CCCC1 (stereo not given)	-5	2	0	-6	-18	2
C[C@H]1CN([C@@H](C)CO)C(=O)CCCn2nncc2CO[C@H]1CN(C)C(=O)C1CC1	3	0	0	-4	2	7
OCC1(Cc2ccc(F)cc2F)CCCN(CCCc2ccccc2)C1 (stereo not given)	-10	15	0	6	9	-16
COc1cc(C(O)c2nc(-c3cccc(NC(C)=O)c3)cs2)ccc1F (stereo not given)	2	8	5	5	6	-3
CCOC(=O)c1c(NC(=O)CSc2n[nH]c(CNc3ccccc3)n2)sc(C)c1C	1	-12	-1	22	-4	18
CCOc1nc(Nc2ccc(Cl)cc2)nc(OCC)n1	-9	-1	0	4	-11	-2
CC(C)CCN1C(=O)c2ccc(C(=O)NCc3ccccn3)cc2C1=O	-5	-9	0	-2	-2	9
CN(C)c1ccc(-c2csc(C(O)c3ccc(F)cc3)n2)cc1 (stereo not given)	18*	5	23*	1	-2	-22
Cc1c(C(c2ccc(F)cc2)c2c(C)n(C)n(-c3ccccc3)c2=O)c(=O)n(-c2ccccc2)n1C	-6	-16	1	12	-1	11
O=C(NCC(c1cccs1)N1CCOCC1)c1ccccc1NS(=O)(=O)c1ccc(Cl)c([N+](=O)[O-])c1 (stereo not given)	-2	21	16*	-7	22	-20
N=c1sccn1CC(=O)Nc1ccc(S(N)(=O)=O)cc1	-6	-3	0	-4	-3	2
N#C/C(=C\c1ccc(N2CCOCC2)o1)C(=O)NCCc1ccccc1	21*	9	23*	-7	15	-17
O=C(C1CCN(c2nnc(N3CCCC3=O)s2)CC1)N1CCN(c2cccc(C(F)(F)F)c2)CC1	-2	77*	7	0	3	-24
C[C@@H]1CN([C@H](C)CO)S(=O)(=O)c2ccc(C#Cc3ccccc3F)cc2O[C@H]1CN(C)C(=O)c1ccc2c(c1)OCO2	5	27*	6	10	4	-11
CCn1cc(C(=O)NCCCN2CCC(C)CC2)c(=O)c2cc(S(=O)(=O)N(C)C3CCCCC3)ccc21	-6	38*	0	-10	11	-16
COc1ccc(N(CC(=O)NCCSCc2ccccc2C)S(=O)(=O)c2ccccc2)cc1	-3	13	2	-1	1	-4
COc1ccc(/C=C(\C#N)C(=O)NCc2cccnc2)cc1OC	-7	-4	0	12	7	7
Cc1cc2n(n1)C(c1sccc1C)Nc1c(C)cccc1-2 (stereo not given)	0	2	0	-6	25*	12
CC(Oc1ccc(Cl)cc1Cl)C(=O)OCC(=O)c1c(N)n(C)c(=O)n(C)c1=O (stereo not given)	-1	-6	3	-9	-25	6
Fc1ccc(NC(=S)N2CCCN(c3ccc(C(F)(F)F)cn3)CC2)c(F)c1	3	34*	12	-14	24*	-14
Cc1cccc(C(=O)NNC(=S)NC(=O)c2cccs2)c1	84*	18	85*	-12	20	-20
Nc1ccc2c3c(cccc13)C(=O)N(c1ccccc1)C2=O	121*	52*	50*	-20	26*	-24
SMILES	CHRM1 agonist	CHRM1 antagonist	M1 ag parental	CHO-K1 Ca PAM	CHO-K1 Ca antag	M1 PAM
O=C(Nc1ccc(S(=O)(=O)Nc2ncccn2)cc1)c1ccc2ncsc2c1	-5	-11	1	15	-4	7
O=[N+]([O-])c1ccc2cn[nH]c2c1	0	-19	2	-10	35*	1
CCc1ccc(NS(=O)(=O)c2c(C)noc2C)cc1	-5	40*	0	-11	7	-22
N#Cc1cccc(-c2csc(C(O)c3ccc(F)cc3)n2)c1 (stereo not given)	-2	-5	1	-8	-1	1
CCOC(=O)c1sc(NC(=O)CSc2ccccn2)c(C#N)c1C	-4	3	0	-6	-12	2
COc1cc2ccccc2cc1C(=O)Nc1ccc(Cc2ccncc2)cc1	-1	30*	6	7	10	-16
C=CCSc1nc2sc(C)c(C)c2c(=O)[nH]1	-10	39*	0	-1	2	-20
OC1C2COC(O2)C2OC(c3ccccc3)OC12 (stereo not given)	-1	-3	1	26	-9	1
CC[C@H](C)[C@H]1CNC(=S)N1CC1CCN(CCCC2CCCC2)CC1	-12	38*	0	6	-11	-26
COCc1cccc(-c2csc(C(C)(O)c3cccc(OC)c3)n2)c1 (stereo not given)	1	9	5	0	-7	-12
O=S(=O)(NC1CCCCC1N1CCCCC1)c1ccccc1 (stereo not given)	-7	-14	0	4	-13	21
CC(C)n1c(CCC(=O)O)ccc1-c1ccccc1	-3	22*	0	-9	-9	-4
Cc1ccc2nc(C(C)(C)C)c(Cc3cccc(Cl)c3)n2c1	-8	70*	0	-10	4	-26
CC(C)NCc1cc(Br)ccc1OCc1ccccc1	34*	29	3	16	-8	-17
CCOC(=O)c1sc(NC(=O)c2ccc(S(=O)(=O)N(CC)CC)cc2)nc1C	-1	-3	1	0	1	3
CCOc1ccccc1NC(=O)C(c1ccccc1)N1CCN(CC(=O)N2CCOCC2)CC1 (stereo not given)	-1	7	0	-1	-3	-3
N#C/C(=C\c1ccc(N2CCOCC2)o1)C(=O)Nc1ccc(O)cc1	10	9	16*	3	5	-6
O=Cc1ccc(-c2ccccc2C(=O)O)o1	0	5	-1	-19	29*	11
CC1(c2ccc([N+](=O)[O-])cc2)Nc2ccccc2S1 (stereo not given)	0	-3	15*	1	13	4
CC(=O)c1cccc(NC(=S)NC(=O)Cc2ccc(Cl)cc2)c1	21*	-3	9	34	-12	12
